# High-throughput results from PubChem BioAssay.
# KB-V1 cytotox – KB-V1 MDR subline cytotoxicity; KB-V1 MDR cells viability, CellTiter-Glo, 72 h; Potency, µM (titrated, usually from 46.1 µM), actives largely listed as cytotoxic; 400,000 tested, 3.4% active; AID 1347076; note: % is set by controls: 0 for no effect and ±100 for the full control effect; nearly all actives have a fitted effect of over 60% in size
#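 Cytotoxicity toward P-gp-expressing KB-V1 cells was determined as loss of CellTiter-Glo luminescence after 72 h at 37 degrees C. Compounds were tested in quantitative HTS format across a concentration range, with curves fitted to normalized data.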
# KB-3-1 cytotox – kills parental KB-3-1 adenocarcinoma cells | KB-3-1 viability, CellTiter-Glo ATP luminescence, 72 h | Potency, µM (top dose mostly 46.1 µM), actives largely listed as cytotoxic | 400,000 tested, 1.4% active; note: % is set by controls: 0 for no effect and ±100 for the full control effect; nearly all actives have a fitted effect of over 60% in size
#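 Cytotoxicity in the drug-sensitive parental line KB-3-1 was scored as loss of CellTiter-Glo luminescence following 72 h incubation with compound. Values come from curve fitting of normalized concentration-response data.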
# HT1080-NT tox – kills 2HG-producing HT-1080-NT fibrosarcoma cells; HT-1080-NT fibrosarcoma viability, CellTiter-Glo ATP luminescence, 48 h; Potency, µM (highest dose often 46.1 µM), for inactives: at the highest dose activity, negative = less viability, usual class: cytotoxic; 360,000 tested, 1.6% active; AID 686970;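 note: NT is the 2HG producing partner of a matched IDH1 knockdown line; 0% = DMSO-treated cells and -100% = media-only wells without cells; nearly all actives have a fitted effect of over 55% in size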
#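 HT-1080-NT fibrosarcoma cells (2HG-overproducing), 750 cells/well in RPMI with 5% FBS, dosed after 2 h and incubated 48 h at 37C. CellTiter-Glo luminescence normalized to DMSO and no-cell wells; concentration-response curves fitted and classed.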
# HT1080 IDH1KD tx – kills HT-1080 cells with IDH1 knockdown; HT-1080 IDH1 knockdown viability, ATP luminescence, 48 h; Potency, µM (doses to about 46.1 µM), without a hit: top-dose activity, negative = toxicity, most hits filed as cytotoxic; 360,000 tested, 2% active;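 note: 0% = DMSO wells and -100% = cell-free medium wells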
#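 After a 2 h attachment period, IDH1KD HT-1080 cells took pin-transferred compound for 48 h at 37 °C; ATP-based luminescence after 10 min room-temperature reagent incubation reported viability.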
# S2 tox – reduces viability in counter-screen for ATXN expression inhibitors; S2 cells (HEK-293 line with an ATXN2-luciferase reporter) viability, CellTiter-Fluor protease fluorescence, 24 h; Potency, µM (series often up to 56.7 µM), usual class: cytotoxic; 400,000 tested, 0.49% active; note: nearly all actives have a fitted effect of over 40% in size
# ATXN2 expr inh – inhibitors of ATXN2 expression | 360,000 tested, 0.72% active | HEK-293 ATXN2-luciferase reporter, luminescence, 24 h | Potency, µM (doses to about 57 µM), inactives show top-dose activity change, negative = inhibition, most hits filed as inhibitors; note: % is set by controls: 0 for no effect and ±100 for the full control effect; nearly all actives have a fitted effect of over 55% in size
#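 qHTS (up to 57 uM final) was run with 24 h compound exposure of reporter cells at 37 °C. Each well was multiplexed: SteadyGlo luminescence measured ATXN2-luciferase expression after a fluorogenic Gly-Phe-AFC viability readout (25 uM final).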
# * = called active by the depositor; i = inactive; u = inconclusive; x = not tested or not shown; [ ] = remark or other dose. Shown are actives, neighbours in structure and some others; about 6.2% of the full set was active somewhere. Calls come from the whole dose curve; as a rule, active = well fitted curve in the direction sought with a large enough effect; inconclusive = small, poorly fitted or top-dose-only effect, or another doubt; inactive = no such curve, though single readings can be large; an effect the other way counts as inactive or inconclusive. Potency is the fitted concentration of half-maximal effect.
SMILES,KB-V1 cytotox,KB-3-1 cytotox,HT1080-NT tox,HT1080 IDH1KD tx,S2 tox,ATXN2 expr inh
O=[N+]([O-])c1cccc2[nH]cnc12,i,i,x,x,x,x
C[C@H]1CN([C@@H](C)CO)C(=O)CCCn2nncc2CO[C@@H]1CN(C)Cc1ccncc1,i,i,-2%,2%,i,4%
Cc1cccc(-c2noc(-c3ccc(NCC4CCCO4)c([N+](=O)[O-])c3)n2)c1 (centres undefined),i,i,x,x,i,15%
Cc1c(C(=O)NCc2ccc(F)cc2)sc(=O)n1Cc1ccc(Cl)c(Cl)c1,16µM*,u,u,u,i,u
CC(C)c1cccc(-c2csc(C(C)(O)c3ccncc3)n2)c1 (centres undefined),u,u,u,u,i,-22%
CCSc1nnc(NC(=O)[C@@H](NC(=O)c2cccc(C)c2)C(C)C)s1,8.2µM*,i,-4%,8%,i,4%
O=C(Cc1ccccc1)N1CCCC(c2nc(-c3ccc(S(=O)(=O)N4CCCC4)cc3)no2)C1 (centres undefined),9.2µM*,i,-7%,6%,u,-19%
Cc1nn(Cc2ccccc2Cl)c2sc(C(=O)NC(C)(C)C)cc12,u,u,u,u,i,147%
Nn1c(SCC(=O)Nc2ccc3c(c2)OCCO3)nnc(CCC(=O)O)c1=O,i,i,6%,8%,i,-14%
Cc1cccc(NC(=S)/N=C(\N)Nc2nc(C)c3ccc(C)cc3n2)c1,i,i,-27%,u,i,-22%
CS(=O)(=O)N1CCc2cc(-c3csc(NC(=O)Cc4cccs4)n3)ccc21,i,i,10µM*,u,u,18µM*
O=[N+]([O-])c1cccc(/C=N\N=C2c3ccccc3-c3ccccc32)c1O,18µM*,u,3%,6%,i,u
COc1cccc(CNc2nc3cc(-c4cccc(C(F)(F)F)c4)sc3c(=O)n2C)c1OC,i,i,0%,1%,i,1%
CCN1/C(=C/c2ccc3ccccc3[n+]2CCCS(=O)(=O)[O-])C=Cc2cc(C)ccc21,i,i,-14%,-17%,18µM*,-16%
CCCCCCCCCCCCCC(=O)N[C@H](CO)[C@H](O)c1ccc([N+](=O)[O-])cc1,x,x,x,x,x,10%
CCN(CC)CCOC(=O)c1ccc(N/C=C(/C#N)c2nc(-c3ccc(OC)c(OC)c3)cs2)cc1,i,i,23µM*,-20%,i,-24%
O=C(Nc1ccc(OCC(F)(F)C(F)F)c(C(F)(F)F)c1)c1ccc(Cl)cc1,u,u,26µM*,15µM*,i,u
COc1cc(NC(=O)c2ccc(COc3ccccc3Br)o2)cc(OC)c1OC,7.3µM*,i,0%,5%,i,2%
CC(CC(=O)Nc1ccc2c(c1)c(=O)n(C)n2-c1ccccc1)c1ccccc1 (centres undefined),10µM*,4.6µM*,3.7µM*,2.9µM*,u,6%
O=C(Nc1ccc(F)c(F)c1)c1ccc(-n2cncn2)c([N+](=O)[O-])c1,i,i,-5%,-6%,i,-29%
COCCNc1nnc(SCC(=O)Nc2cc(-c3ccccc3)nn2-c2ccccc2)s1,16µM*,i,-9%,6%,i,-1%
COc1ccc(CCNS(=O)(=O)c2ccc(OC)c(OC)c2)cc1OC,i,i,1%,-4%,i,4%
CCCc1c(-c2cccc(Cl)c2)ncn1Cc1cccc(-c2ccccc2)c1,21µM*,u,u,23µM*,x,x
COc1ccc(C(=O)C[n+]2cn(C(F)F)c3ccccc32)c(F)c1,i,i,21µM*,u,i,-21%
COc1cc(=O)n2c(c1C(=O)N(C)Cc1nonc1C)CCN(CC1CC=CCC1)CC2 (centres undefined),x,x,x,x,i,x
Cc1cccc(NC(=O)N2CCC(CN3CCOCC3)CC2)c1C,i,i,x,x,i,-10%
Cc1c(C(=O)NCCc2ccccc2)oc2ccccc12,i,i,20%,16%,i,40%
COC(=O)c1c(-c2cccs2)csc1NC(=O)c1ccc(Br)cc1,i,i,x,x,i,15%
